# Tested on: RARg homodimer (NR concentration 270 nM)
# Assay: PBM binding z-score (relative to random genomic background probes); higher = stronger binding; sequences stand for … in GC…GCGATTGACAGCGTAGAATGAAGG
# In short: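 Ligand-free nuclear receptor dimers were applied to custom Agilent 4×180K protein-binding microarrays whose double-stranded probes carried direct-repeat seeds, single-nucleotide variants, half-site ablations and random human genomic background sequences in 34-nt variable regions. Incubation lasted 1 h. Binding z-scores were computed against the random background probes from regression-normalized fluorescence.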
row,Sequence,PBM binding z-score
1,ACAGACAGGTGAGTGAAGCTAACTCAGCTGGACG,0.288
2,AGTCAAAGTTCATCTATGTAACGTAAGATATGCT,6.01
3,ATCTCTAGGTAAAAGTTCAGTGCATCCCGAGGAT,1.81
4,ATCTCTAGGTAAAGTTAGTTCAGTGAATGCAAAT,0.531
5,GCGACTGGGGCAAAGCAGGTGACCATAAGGTTGG,0.536
6,TCTTGAAGATCAAAGGTTAAGAAAGCCGAAGCCT,0.685
7,TCTAGCAGGCCGGAGGGTCACTCAAGAGGTACGG,1.52
8,CTACCAATGTGAACAAGGTCGTTGATTACTATTC,0.564
9,GCTATTAGCTGAAAGGGCAACCGAATGATTCTCG,0.974
10,CGAACTAGGTCAAGGACAGCGAATCTCCGCACGC,4.6
11,CCTACTGGGCCCTCAGGTCATTGATATCAACGTT,0.939
12,CATACAGGGTCAACTAGGCCAGAGTAGGGACGGC,5.42
13,GTACCAAGGTGAAAAGGTCGTTGATGAGTAGGCG,2.59
14,CGTCCAAGGTCATAGGAGGTAAGTGAAGACAGAT,5.93
15,CGAACTAGGTCATCCAGGAAAGTGAATACATTGA,4.93
16,TCTAGATGGTCACGGAGGTCACACACGACGGGTA,4.89
17,GGAACGAGGGCAAAGTTGATAGTATCTGTCGACG,1.84
18,TCTTGTAGATCAACAGGAGGTTAAGAAGGATCGA,0.15
19,TCTTGTAGATCAAAGGTTCAGAAAGCCGAAGCCT,0.335
20,CGTCCAAAGTCAGCAGGTCAGTGAAAGCGACGTG,1.5
21,CCTTACGGGTCAACGTTATAGCACGGGTGGTACG,4.64
22,TATGCAGGGTCAAAGGCCAGAGTACGAATGTCGA,4.89

# — the supplement of paper PMC6555819
